The values that follow come from PubChem BioAssay (EPA / NIEHS).

As a reminder, the AC50 is the midpoint of the concentration-response curve, whichever way the signal moves.

The structures appear in SMILES notation. Records with an inconclusive call do not appear. Active and inactive are the calls of the source. How the source made its calls, unless noted: active means hit-call score of the fitted dose curve at least 0.9, where 1 is the maximum; inconclusive means response in the unintended direction; inactive means score below 0.9.

The nature of experiment [1]: Tanguay_ZF_120hpf_MORT_legacy: (Legacy) Oregon State University Tanguay Lab 120 Hour Post-fertilization zebrafish Assay for Mortality (AID 2283633). Summed up: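 Dechorionated Tropical 5D wild-type zebrafish embryos, one per well from 6 hpf, were statically exposed at 28C in the dark until 120 hpf (0.64% DMSO final). Mortality was scored as present/absent by brightfield microscopy, fitted positively versus DMSO.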

A short description of experiment [2]: Tanguay_ZF_120hpf_YSE_legacy: (Legacy) Oregon State University Tanguay Lab 120 Hour Post-fertilization zebrafish Assay for Yolk Sac Edema (AID 2283634). Summed up:
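Tropical 5D wild-type embryos, dechorionated with pronase at 4 hpf, were exposed singly from 6 hpf to 120 hpf under static, sealed, dark conditions at 28C with 0.64% DMSO final. Yolk sac edema was scored present/absent by brightfield microscopy.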

A short description of experiment [3]: Tanguay_ZF_120hpf_AXIS_legacy: (Legacy) Oregon State University Tanguay Lab 120 Hour Post-fertilization zebrafish Assay for Body Axis Malformation (AID 2283635).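 On AC50: potency for an increased fraction of larvae scored with body axis malformation.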 Summed up:
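Tropical 5D wild-type zebrafish embryos, dechorionated with pronase at 4 hpf, were placed singly in wells at 6 hpf and exposed statically to test chemical (0.64% DMSO final) at 28C until 120 hpf, then scored by brightfield for body axis defects.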

Experiment [4] is described as follows: Tanguay_ZF_120hpf_EYE_legacy: (Legacy) Oregon State University Tanguay Lab 120 Hour Post-fertilization zebrafish Assay for Eye Malformation (AID 2283636).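 Further: binary presence or absence of eye malformation scored by brightfield in 120 hpf larvae.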 Summed up:
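Static waterborne exposure of dechorionated zebrafish embryos (strain Tropical 5D), 6 to 120 hpf, sealed plates at 28C, 0.64% DMSO vehicle. Eye malformation is scored as a binary endpoint, with gain of signal analysed relative to DMSO.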

A short description of experiment [5]: Tanguay_ZF_120hpf_SNOU_legacy: (Legacy) Oregon State University Tanguay Lab 120 Hour Post-fertilization zebrafish Assay for Snout Malformation (AID 2283637). The method in brief: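 Dechorionated zebrafish, individually housed from 6 hpf in covered, sealed wells at 28C with 0.64% DMSO vehicle, were examined at 120 hpf for snout malformation. Responses were binary and analysed positive-direction relative to DMSO.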

Experiment [6] is described as follows: Tanguay_ZF_120hpf_JAW_legacy: (Legacy) Oregon State University Tanguay Lab 120 Hour Post-fertilization zebrafish Assay for Jaw Malformation (AID 2283638). The method in brief: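 Tropical 5D wild-type embryos, dechorionated with pronase at 4 hpf, were placed singly per well at 6 hpf and statically exposed at 28C until 120 hpf (0.64% DMSO final). Jaw malformation scored as present/absent by brightfield microscopy at 120 hpf, analyzed relative to DMSO.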

Experiment [7] can be described thus: Tanguay_ZF_120hpf_OTIC_legacy: (Legacy) Oregon State University Tanguay Lab 120 Hour Post-fertilization zebrafish Assay for Otic Vesicle Malformation (AID 2283639). Summed up:
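Statically exposed wild-type 5D zebrafish embryos, kept sealed and dark at 28C through 120 hours post fertilization, were examined by brightfield microscopy for otic vesicle defects. Responses were recorded as present or absent and analysed relative to DMSO.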

A short description of experiment [8]: Tanguay_ZF_120hpf_BRAI_legacy: (Legacy) Oregon State University Tanguay Lab 120 Hour Post-fertilization zebrafish Assay for Brain Malformation (AID 2283641). Summed up: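 Tropical 5D wild-type zebrafish embryos were exposed statically in sealed, foil-covered plates at 28C until 120 hpf, with 0.64% (vol/vol) final DMSO. Brain malformation was scored present/absent by brightfield microscopy, relative to DMSO baseline.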

Experiment [9] in a line: Tanguay_ZF_120hpf_SOMI_legacy: (Legacy) Oregon State University Tanguay Lab 120 Hour Post-fertilization zebrafish Assay for Somite Malformation (AID 2283647). Summed up: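 Tropical 5D wild-type zebrafish embryos, dechorionated with pronase at 4 hpf, were placed singly at 6 hpf and statically exposed until 120 hpf at 28C in 0.64% DMSO. Somite malformation was scored present/absent by brightfield microscopy versus DMSO.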

A short description of experiment [10]: Tanguay_ZF_120hpf_PFIN_legacy: (Legacy) Oregon State University Tanguay Lab 120 Hour Post-fertilization zebrafish Assay for Pectoral Fin Malformation (AID 2283648).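 Further: each larva judged yes or no for fin defect by brightfield with dead larvae skipped.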 Summed up:
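Scoring of pectoral fin malformation was binary, made at 120 hpf on larvae exposed statically from 6 hpf after enzymatic chorion removal. Activity was fitted upward relative to DMSO controls at 0.64% (vol/vol).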

The nature of experiment [11]: Tanguay_ZF_120hpf_CFIN_legacy: (Legacy) Oregon State University Tanguay Lab 120 Hour Post-fertilization zebrafish Assay for Caudal Fin Malformation (AID 2283649). Summed up: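 Tropical 5D wild-type embryos, dechorionated with pronase at 4 hpf, were placed singly in wells at 6 hpf and statically exposed to compound at 28C until 120 hpf (0.64% DMSO). Caudal fin malformation was scored present/absent by brightfield microscopy.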

Experiment [12] in a line: Tanguay_ZF_120hpf_PIG_legacy: (Legacy) Oregon State University Tanguay Lab 120 Hour Post-fertilization zebrafish Assay for Pigmentation Malformation (AID 2283650). The method in brief: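 Endpoint is incidence of abnormal pigmentation at 120 hpf in dechorionated 5D zebrafish exposed singly from 6 hpf at 28C, DMSO vehicle at 0.64%. Embryos dying by 24 or 120 hpf are excluded from scoring.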

Experiment [13] is described as follows: Tanguay_ZF_120hpf_CIRC_legacy: (Legacy) Oregon State University Tanguay Lab 120 Hour Post-fertilization zebrafish Assay for Circulatory Malformation (AID 2283651). Summed up:
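Embryos are dechorionated at 4 hpf, plated one per well at 6 hpf, then held under static exposure at 28C until 120 hpf. Malformations are recorded as binary calls; mortality excludes other endpoints.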

Experiment [14] is described as follows: Tanguay_ZF_120hpf_SWIM_legacy: (Legacy) Oregon State University Tanguay Lab 120 Hour Post-fertilization zebrafish Assay for Swim Bladder Malformation (AID 2283654).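 Further: swim bladder malformation in each larva scored yes or no under brightfield.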 Summed up:
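Static waterborne exposure of single dechorionated Tropical 5D zebrafish embryos, 6–120 hpf, 28C, 0.64% DMSO final. Read-out: swim bladder malformation, present/absent, relative to DMSO negative control; trimethyltin chloride 5uM served as positive control.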

Experiment [15] is described as follows: Tanguay_ZF_120hpf_PE_legacy: (Legacy) Oregon State University Tanguay Lab 120 Hour Post-fertilization zebrafish Assay for Pericardial Edema (AID 2283640). The method in brief:
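Tropical 5D wild-type zebrafish embryos were exposed statically to 120 hpf at 28C, sealed and foil-covered, in 0.64% DMSO final. Pericardial edema was scored present/absent by brightfield microscopy; dead embryos were not scored.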

A short description of experiment [16]: Tanguay_ZF_120hpf_TRUN_legacy: (Legacy) Oregon State University Tanguay Lab 120 Hour Post-fertilization zebrafish Assay for Truncated Body (AID 2283655). The method in brief:
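Tropical 5D wild-type embryos, dechorionated with pronase at 4 hpf, were placed singly in wells at 6 hpf and statically exposed at 28C until 120 hpf, final DMSO 0.64%. Truncated body was scored present/absent by brightfield microscopy.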

A short description of experiment [17]: Tanguay_ZF_120hpf_NC_legacy: (Legacy) Oregon State University Tanguay Lab 120 Hour Post-fertilization zebrafish Assay for Notochord and Tail Malformation (AID 2283656). The method in brief: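 Binary scoring of notochord distortion by brightfield microscopy; embryos dying were not scored. Wild-type Tropical 5D embryos, chorion removed, exposed singly and statically from 6 to 120 hpf, 28C, sealed, 0.64% DMSO.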

Read-out in experiment [18]: kallikrein-3 (KLK3), KLK3 (gene 354)
The experiment can be described thus: LTEA_HepaRG_KLK3: Life Technologies and Expression Analysis (LTEA) Assay for kallikrein-3 (KLK3) using HepaRG (AID 2283652; active means hit-call score of the fitted dose curve at least 0.9, where 1 is the maximum; inactive means score below 0.9). To be noted: mRNA level, 48 h; actives raise or lower the signal. The method in brief:
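KLK3 transcript levels were measured by TaqMan qRT-PCR with normalisation to three housekeeping genes. HepaRG cultures received chemicals for 48 h at up to 100 uM (half-log, 8 points, 0.5% DMSO vehicle), fitted in both directions against DMSO.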

Read-out in experiment [19]: solute carrier (SLC22A6), SLC22A6 (gene 9356)
In words: LTEA_HepaRG_SLC22A6: Life Technologies and Expression Analysis (LTEA) Assay for solute carrier (SLC22A6) using HepaRG (AID 2283653; active means hit-call score of the fitted dose curve at least 0.9, where 1 is the maximum; inactive means score below 0.9). To be noted: mRNA level, 48 h; actives raise or lower the signal. The method in brief:
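Differentiated human HepaRG cells were exposed for 48 h in serum-free induction medium to eight concentrations (top 100 uM, half-log steps, 0.5% DMSO), in duplicate. SLC22A6 mRNA was quantified by qRT-PCR, normalised to ACTB, GAPDH and POLR2A, and fitted bidirectionally against DMSO.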

Read-out in experiment [20]: solute carrier (SLC10A1), SLC10A1 (gene 6554)
The experiment can be described thus: LTEA_HepaRG_SLC10A1: Life Technologies and Expression Analysis (LTEA) Assay for solute carrier (SLC10A1) using HepaRG (AID 2283657; active means hit-call score of the fitted dose curve at least 0.9, where 1 is the maximum; inactive means score below 0.9). To be noted: mRNA level, 48 h; actives raise or lower the signal. Summed up:
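Cryopreserved HepaRG cells are thawed, plated and cultured 48 h; medium is then switched to serum-free induction medium and chemicals added (8 points, max 100 uM, 0.5% DMSO). After 48 h, RNA is isolated and SLC10A1 quantified by qRT-PCR.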

`[O-][Cl+]O`: the call in [1], in experiment [2], in experiment [3], in [4], in experiment [5] and in experiment [6] was inactive. The call in [7], in experiment [8], in experiment [9], in [10], in [11] and in [12] was inactive. Further, the compound was classed as inactive in experiment [13] and in experiment [14].
Consider `Clc1ccc(C(c2ccc(Cl)cc2)C(Cl)Cl)cc1`, for which the result in experiment [1], in experiment [2], in experiment [3], in experiment [4], in experiment [5] and in [6] was inactive. Moreover, the outcome in [7], in experiment [15], in experiment [13], in experiment [14], in experiment [16] and in experiment [17] was inactive.
For the compound `CC(C)(O)c1cnn2c(-c3ccc(F)c(-c4c(F)cccc4C#N)c3)cnc2n1`, the call in experiment [1], in experiment [2], in experiment [3], in [4], in experiment [5] and in experiment [6] was inactive. Besides, the call in [7], in [8], in experiment [9], in experiment [10], in [11] and in [12] was inactive. Also, the result in experiment [13], in experiment [14] and in [16] was inactive.
Regarding `Nc1ccc(Oc2ccc(N)cc2)cc1`, the result in [1], in [2], in experiment [3], in experiment [4], in experiment [5] and in experiment [6] was inactive. In addition, the call in [7], in experiment [15], in experiment [8], in experiment [9], in experiment [10] and in experiment [11] was inactive. For the same compound, the outcome in experiment [12], in [13], in experiment [14] and in [17] was inactive.
Take `CC(C)N(Cc1ccccc1)C(=O)C(C)(C)C`: the result in experiment [1], in experiment [2], in [3], in experiment [4], in experiment [5] and in [6] was inactive. Besides, the result in [7], in experiment [15], in [8], in experiment [9], in experiment [10] and in experiment [11] was inactive. Also, the compound was classed as inactive in experiment [13], in [14], in experiment [16] and in experiment [17].
As for `O=C(Oc1ccc(Br)cc1)N1CCN2CCC1CC2`, the compound was classed as inactive in experiment [1], in [2], in experiment [4], in experiment [5], in experiment [6] and in experiment [7]. Besides, the compound was classed as inactive in experiment [8], in experiment [9], in experiment [10], in experiment [11], in [12] and in experiment [13]. Further, the call in [14], in experiment [16] and in [17] was inactive. Besides, in experiment [3], the AC50 was 38.3 µM (active).
Turning to `CN(C)C(=O)Nc1ccc(Cl)cc1`, the result in experiment [1], in [2], in [3], in experiment [4], in experiment [5] and in [6] was inactive. Further, the result in experiment [7], in experiment [15], in [8], in experiment [9], in [10] and in [11] was inactive. Moreover, the compound was called inactive in [12], in experiment [13], in experiment [18], in [19], in experiment [14] and in experiment [16]. The compound was called inactive in experiment [17] and in [20].
As to `COc1cc(C=O)cc2c1[C@H](COC(N)=O)[C@]1(OC(C)=O)ON2C[C@H]2[C@@H]1N2C(C)=O`, the compound was classed as inactive in experiment [1], in experiment [2], in experiment [4], in experiment [6], in [7] and in experiment [15]. Besides, the result in experiment [8], in experiment [9], in experiment [10], in [11], in [12] and in [13] was inactive. The outcome in [14], in experiment [16] and in experiment [17] was inactive. Moreover, the AC50 was 51.3 µM (active) in [3] and 21.6 µM (active) in [5].
